NPC1 prom act – NPC1 promoter activation | Huh7 NPC1 promoter luciferase reporter, 24 h | Potency, µM (series often up to 9.22 µM), usual class: activators | 320,000 compounds, 2.4% hits; further: nearly all actives have a fitted effect of over 60% in size
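NPC1 promoter–luciferase Huh7 cells; 24 h compound; luminescence.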
ELG1 genotoxic – genotoxicity induction in ELG1-luciferase HEK293T cells. HEK293T ELG1-luciferase reporter, luminescence, 16 h. Potency, µM (top dose mostly 46 µM), usual class: activators. 330,000 compounds, 1.3% hits. AID 504466; further: nearly all actives have a fitted effect of over 60% in size
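HEK293T cells expressing luciferase-tagged ELG1 were exposed to compound or DMSO vehicle for 16 hr at 37 °C and 5% CO2. Luciferase activity was then measured with ONE-Glo after 30 min at room temperature.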
ELG1 repair inh – inhibitors of ELG1-dependent DNA repair in HEK293T cells; HEK293T ELG1-luciferase reporter, luminescence, 16 h; DNA damage induced by 5-fluorouridine; Potency, µM (doses to about 46.1 µM), hits mostly inhibitors; 330,000 compounds, 2.3% hits; further: nearly all actives have a fitted effect of over 55% in size
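Luminescence from the luciferase reporter, measured 30 min after ONE-Glo reagent at room temperature, was the read-out. Beforehand, 2,000 cells per well were exposed for 16 hr at 37 °C to 5-fluorouridine together with compound or vehicle.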
Rab9 promoter act – Rab9 promoter activation | 320,000 compounds, 2.8% hits | AID 485297 | Potency, µM (series often up to 9.22 µM), usual class: activators | Huh7 Rab9 promoter-luciferase reporter, luminescence, 24 h; further: nearly all actives have a fitted effect of over 60% in size
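Luminescence read-out: Huh7 cells stably expressing Rab9-luciferase, treated 24 h with compound at 37 °C, then lysed with luciferase reagent for 10 min at ambient before reading.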
FLuc counter – counter-screen for miR-21 project: firefly luciferase inhibitors or activators | P08659 | purified FLuc, Km substrates, luminescence inhibition | Potency, µM (titrated, usually from 57.5 µM), actives largely listed as inhibitors | 360,000 compounds, 6.9% hits | AID 588342; further: nearly all actives have a fitted effect of over 55% in size
Target sequence (P08659 whole entry, looked up): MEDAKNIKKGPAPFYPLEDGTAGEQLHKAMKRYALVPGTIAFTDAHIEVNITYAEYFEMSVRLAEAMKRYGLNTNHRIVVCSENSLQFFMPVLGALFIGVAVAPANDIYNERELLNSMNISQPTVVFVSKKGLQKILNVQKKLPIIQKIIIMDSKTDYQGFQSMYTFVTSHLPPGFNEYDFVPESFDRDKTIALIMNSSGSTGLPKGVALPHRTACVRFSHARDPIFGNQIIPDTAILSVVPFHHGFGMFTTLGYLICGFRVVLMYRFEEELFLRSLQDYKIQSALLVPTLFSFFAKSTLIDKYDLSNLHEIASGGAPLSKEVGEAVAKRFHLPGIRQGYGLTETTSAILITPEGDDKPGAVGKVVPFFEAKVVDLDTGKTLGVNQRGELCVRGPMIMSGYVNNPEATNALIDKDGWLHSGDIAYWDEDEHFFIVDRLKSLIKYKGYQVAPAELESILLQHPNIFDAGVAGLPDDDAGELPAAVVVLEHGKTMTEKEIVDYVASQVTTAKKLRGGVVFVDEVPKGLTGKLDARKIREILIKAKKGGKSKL
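Biochemical qHTS of compounds, final roughly 60 µM downward over six points, against 10 nM purified firefly luciferase using Km concentrations of substrates (10 uM D-luciferin, 10 uM ATP) in Tris acetate pH 7.5 buffer; luminescence output.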
SMN2 splice enh – increases expression of the SMN2 splice variant. HEK293 SMN2-luciferase splicing reporter, luminescence, 30-36 h. Potency, µM (series often up to 46.1 µM), most hits filed as activators. AID 1458. 210,000 compounds, 2.8% hits; further: nearly all actives have a fitted effect of over 55% in size
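qHTS luciferase splicing reporter: luminescence rises when SMN2 exon 7 is included in transfected HEK293 cells. Compound exposure lasted 30-36 h at 37C, with 4.5 mM final sodium butyrate as control, followed by a ONE-Glo read.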
A number is an active result; [ ] = another dose, or the depositor's remark. Sampled rows, rich in hits. Any-hit rate of the full collection: about 9.2%. The call rests on the fitted dose curve; in most records, active means well fitted curve in the direction sought with a large enough effect; inconclusive means small, poorly fitted or top-dose-only effect, or another doubt; inactive means no such curve, though single readings can be large; an effect the other way counts as inactive or inconclusive.

Results for COc1cc2c(cc1OC)CC(C(=O)NCc1ccccc1)NC2 (stereo not given) ?
NPC1 prom act: inactive; ELG1 genotoxic: inactive; ELG1 repair inh: inactive; Rab9 promoter act: inactive[1.84 µM]; FLuc counter: inactive

Results for CC(C)CN1C(=O)c2ccc(C(=O)Nc3ccccn3)cc2C1=O ?
NPC1 prom act: inconclusive; ELG1 genotoxic: inconclusive; ELG1 repair inh: inconclusive; Rab9 promoter act: inconclusive; FLuc counter: 2.69µM; SMN2 splice enh: inactive

How did CN1CCN(C(=O)c2ccccc2NC(=O)c2sc3ccccc3c2Cl)CC1 do in these assays?
NPC1 prom act: inactive; ELG1 genotoxic: inactive; ELG1 repair inh: inactive; Rab9 promoter act: inactive; FLuc counter: inconclusive

Results for O=C(Nc1cccc(-c2ccc(N3CCCCC3)nn2)c1)C(F)(F)F ?
NPC1 prom act: 0.28µM; ELG1 genotoxic: inconclusive; ELG1 repair inh: inconclusive; Rab9 promoter act: 0.79µM; FLuc counter: 1.3µM

How did Cc1c(CC(=O)NCCc2ccccc2F)c(=O)oc2c(C)c3occ(C(C)(C)C)c3cc12 do in these assays?
FLuc counter: inactive; SMN2 splice enh: inactive

How did Cc1cc(-c2nc3ccccc3c(=O)o2)ccc1[N+](=O)[O-] do in these assays?
NPC1 prom act: inactive; ELG1 genotoxic: inconclusive; ELG1 repair inh: inconclusive; Rab9 promoter act: inactive; FLuc counter: 2.69µM

How did CCCCOC(=O)c1ccc(NC(=O)c2c(OC)cccc2OC)cc1 do in these assays?
NPC1 prom act: inactive; ELG1 genotoxic: inactive; ELG1 repair inh: inactive; Rab9 promoter act: inactive; FLuc counter: inactive; SMN2 splice enh: inactive

What do the screens show for `Cc1ccc(S(=O)(=O)O/N=C2\CCCc3ccccc32)cc1`?
NPC1 prom act: inactive; ELG1 genotoxic: inactive; ELG1 repair inh: inactive; Rab9 promoter act: inactive; FLuc counter: inactive; SMN2 splice enh: inactive

How did COC(=O)c1sccc1NC(=O)/C=C/c1c(Cl)cccc1Cl do in these assays?
NPC1 prom act: inactive; ELG1 genotoxic: inconclusive; ELG1 repair inh: inconclusive; Rab9 promoter act: inconclusive; FLuc counter: 12µM; SMN2 splice enh: 14.1µM

What do the screens show for `O=C(Cn1nc2c(cc1=O)CCCC2)NCc1ccc(Cl)cc1`?
FLuc counter: inactive

How did CC1CN(S(=O)(=O)c2ccc(C(=O)Nc3nnc(-c4ccco4)o3)cc2)CC(C)O1 (stereo not given) do in these assays?
NPC1 prom act: inactive; ELG1 genotoxic: inactive; ELG1 repair inh: 18µM; Rab9 promoter act: inactive; FLuc counter: inactive; SMN2 splice enh: inactive

How did CC(C)c1ccc(NC(=O)c2cccc(Br)c2)cc1 do in these assays?
NPC1 prom act: 1.4µM; ELG1 genotoxic: 21µM; ELG1 repair inh: inconclusive; Rab9 promoter act: 0.71µM; FLuc counter: 3µM; SMN2 splice enh: 14µM

Results for C=CCNC(=O)C1CC(=O)N(c2ccc(OCc3ccc(F)cc3)cc2)C1 (stereo not given) ?
NPC1 prom act: 1.1µM; ELG1 genotoxic: 18µM; ELG1 repair inh: inconclusive; Rab9 promoter act: 1.4µM; FLuc counter: 7.6µM

How did COc1cccc(-n2ccnc2SCC(=O)Nc2ccc(Cl)c(Cl)c2)c1 do in these assays?
FLuc counter: inactive

How did Cc1cc(C)nc(NC(=O)c2ccc(Br)s2)n1 do in these assays?
NPC1 prom act: inactive; ELG1 genotoxic: inactive; ELG1 repair inh: inactive; Rab9 promoter act: inactive; FLuc counter: inactive

What do the screens show for `COc1ccc(-c2cc(C(=O)N/N=C(\C)c3cccnc3)c3cc(C)ccc3n2)cc1OC`?
NPC1 prom act: inactive; ELG1 genotoxic: inactive; ELG1 repair inh: inactive; Rab9 promoter act: inactive; FLuc counter: inactive

What do the screens show for `O=C(Nc1ccncc1)c1sc2ccccc2c1Cl`?
NPC1 prom act: inconclusive; ELG1 genotoxic: inactive; ELG1 repair inh: inactive; Rab9 promoter act: inconclusive; FLuc counter: inconclusive; SMN2 splice enh: inconclusive

What do the screens show for `Cc1ccccc1N(Cc1cc(=O)[nH]c2ccccc12)C(=O)C(C)C`?
NPC1 prom act: inactive; ELG1 genotoxic: inactive; ELG1 repair inh: inactive; Rab9 promoter act: inactive; FLuc counter: inactive

Results for CCN(CC)CC(=O)Nc1cccc(S(=O)(=O)N2CCCC2)c1 ?
NPC1 prom act: inactive; ELG1 genotoxic: inactive; ELG1 repair inh: inactive; Rab9 promoter act: inactive; FLuc counter: inactive

What do the screens show for `CCOC(=O)c1c(-c2ccccc2)csc1NC(=O)c1cc(S(=O)(=O)N2CCOCC2)ccc1C`?
NPC1 prom act: inactive; ELG1 genotoxic: inactive; ELG1 repair inh: 10µM; Rab9 promoter act: inactive; FLuc counter: inactive; SMN2 splice enh: inactive

How did O=C(N/N=C/c1ccc(Cl)cc1Cl)c1ccc2nc[nH]c2c1 do in these assays?
NPC1 prom act: inactive; ELG1 genotoxic: inactive; ELG1 repair inh: inconclusive; Rab9 promoter act: inactive; FLuc counter: 9.53µM

Results for COc1ccc(OCC(=O)Nc2cccc(-c3nc4ccccc4o3)c2)cc1 ?
NPC1 prom act: 4.47µM; ELG1 genotoxic: inconclusive; ELG1 repair inh: inconclusive; Rab9 promoter act: inconclusive; FLuc counter: inconclusive; SMN2 splice enh: inactive

What do the screens show for `Cn1c(SCc2c(F)cccc2Cl)nnc1-c1cccs1`?
NPC1 prom act: inconclusive; ELG1 genotoxic: 13µM; ELG1 repair inh: inconclusive; Rab9 promoter act: 2.2µM; FLuc counter: 15µM; SMN2 splice enh: 20µM

How did O=C(O)c1ccccc1C(=O)Nc1cc(-c2ccccc2)[nH]n1 do in these assays?
NPC1 prom act: inactive; ELG1 genotoxic: inactive; ELG1 repair inh: inactive; Rab9 promoter act: inactive; FLuc counter: inconclusive

How did CCN(CC)S(=O)(=O)c1cccc(-c2nnc(SC(C)C(=O)NCCC3=CCCCC3)o2)c1 (stereo not given) do in these assays?
NPC1 prom act: inactive; ELG1 genotoxic: inactive; ELG1 repair inh: 23µM; Rab9 promoter act: inactive; FLuc counter: inactive; SMN2 splice enh: inactive

How did CC1CC(C)(C)NC(=S)N1CCCC(=O)Nc1ccc2c(c1)OCCO2 (stereo not given) do in these assays?
NPC1 prom act: inactive; ELG1 genotoxic: inconclusive; ELG1 repair inh: inconclusive; Rab9 promoter act: inconclusive; FLuc counter: 26.9µM; SMN2 splice enh: inactive

How did Cc1sc2nc(-c3ccccc3)oc(=O)c2c1C do in these assays?
NPC1 prom act: inactive; ELG1 genotoxic: inactive; ELG1 repair inh: inactive; Rab9 promoter act: inactive; FLuc counter: 5.4µM

What do the screens show for `O=C(N/N=C/c1cc(Br)cs1)c1ccc2c(c1)OCCO2`?
NPC1 prom act: inactive; ELG1 genotoxic: inactive; ELG1 repair inh: inconclusive; Rab9 promoter act: inconclusive; FLuc counter: 1.35µM

How did O=S(=O)(Nc1ccccc1N1CCOCC1)c1c(F)cc(F)cc1Br do in these assays?
ELG1 genotoxic: inactive; ELG1 repair inh: inactive

Results for CCOC(=O)c1cc(OC(=O)c2cccc(Cl)c2)n(-c2ccccc2)n1 ?
FLuc counter: inactive

What do the screens show for `CCOc1ccccc1C(=O)Nc1cc(-c2nc3cccnc3s2)ccc1C`?
FLuc counter: 9.5µM

From PubChem BioAssay
